# Measurements as given in PubChem BioAssay (NCI).
# This is part of a sample that, as a whole, favours compounds with a hit. Of some 83,000 tested, about 20% had one in any assay.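 How to read the values: 0–100, growth inhibition (40 = 60% inhibited); 0, no net growth; -100 to 0, cell death (-40 = 40% of starting cells died; -100 = all dead).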 Activity calls are given as the source filed them.
# Test system: SW-620 colon
# Experiment: NCI-60 one-dose screen, 48 h (100 = growth as untreated, 0 = no growth, -100 = all killed)
# Conditions: 10 µM unless noted
# Description: Growth inhibition of the SW-620 human tumor cell line is measured as a screen for anti-cancer activity. Cells are grown in 96 well plates and exposed to the test compound for 48 hours. Compounds are tested at a single concentration, which is 10^-5 M for most compounds. The reported endpoint is percent growth (GI% or GIPRCNT), where numbers from 0 - 100% represent growth inhibition, and numbers from -100% - 0 represent cell death. For example, a value of 40 represents 60% growth inhibition. A value of 0 means no net growth occurred over the course of the experiment. A value of -40 indicates 40% of cells at the beginning of the experiment died by the end of the experiment. A value of -100 means all cells are dead at the end of the experiment.
# NCI-60 Human Tumor Cell Lines Screen was performed using the standard one-dose NCI protocol, which is described in more detail at https://dtp.cancer.gov/discovery_development/nci-60/default.htm.
# Compounds with GIPRCNT values below 10 were considered active. Activity score was based on GIPRCNT using the following formula: […]
# Score is 0 for GIPRCNT values of 100 or above, 50 for GIPRCNT values of 0, and 100 for GIPRCNT values of -100.
row,Compound,growth
1,Cc1n[nH]c(C)c1-c1c(C)n[nH]c1C,-26.1% (active)
2,CC(N)C(=O)NNc1n[nH]c(=S)n1N (stereo not given),93.1% (inactive)
3,Cc1ccc(O)c(C(=O)O)c1,104% (inactive)
4,COc1cc(C2CC(c3cccc(Nc4ccncc4)c3)=NN2c2cc(Cl)cc(Cl)c2)cc(OC)c1OC (stereo not given),-62.6% (active)
5,C=C(C)[C@@H]1CC[C@]2(C(=O)NCC(=O)OC)CC[C@]3(C)[C@H](CC[C@@H]4[C@@]5(C)Cc6c([nH]c7ccccc67)C(C)(C)[C@@H]5CC[C@]43C)[C@@H]12,83% (inactive)
6,CC(=O)c1c[nH]c2ccc(-c3ccnc(Nc4ccc(NC(=O)C5CCCC5)c(CN5CCOCC5)c4)n3)cc12,0.153% (active)
7,COc1cc(CNC(=O)CCCCC[P+](c2ccccc2)(c2ccccc2)c2ccccc2)c(OC)c2c1OCO2,70.7% (inactive)
8,COc1ccc(-c2nc(SCCC(C)C)nc(N/N=C(/C)c3ccc(C)cc3)c2C#N)cc1,95.2% (inactive)
9,CC(=O)CCSc1ccc(OC(C)=O)cc1,105% (inactive)
10,COc1ccc(/C=C2\COc3ccc(-c4ccccc4)cc3C2=O)cc1O,6.95% (active)
11,Cc1nccc2c3ccc(OCc4cn(-c5ccc(Cl)cc5)nn4)cc3n(CCCc3ccccc3)c12,12.9% (inactive)
12,O=C(Cc1ccc(/C=C/C(=O)c2ncc[nH]2)cc1)Nc1ccc(C(F)(F)F)cc1,-16.1% (active)
13,CC(c1ccccc1)n1ccnc1CO (stereo not given),97.8% (inactive)
14,Cc1c2c(cc[n+]1Cc1ccccc1)c1ccc(OCc3ccccc3)cc1n2Cc1ccccc1,-88.1% (active)
15,CC[C@H](CC[C@@H](C)[C@H]1CC[C@H]2[C@@H]3CC=C4C[C@@H](OCCc5nn[nH]n5)CC[C@]4(C)[C@H]3CC[C@]12C)C(C)C,121% (inactive)
16,OC(c1ccccc1)c1ccccn1 (stereo not given),102% (inactive)
17,Cc1c2c(cc[n+]1Cc1ccccc1)c1ccc(OCC3CCCCC3)cc1n2CC1CCCCC1,-96.6% (active)
18,Cc1nc2sc(C(=O)Nc3ccccc3)c(N)c2cc1C(=O)c1ccc(C(F)(F)F)cc1,99.5% (inactive)
19,CCCCc1ccc(Nc2nnc(SCC(=O)NC(=O)NCC)s2)cc1,102% (inactive)
20,COc1ccc(/C=C(/c2ccccc2)[N+](=O)[O-])cc1,-57.6% (active)

row,Compound,growth
1,CCCCCN1C=C/C(=C\C(=O)N(C)c2cccc3ccccc23)c2ccccc21,94.3% (inactive)
2,OC1(c2ccc(Cl)c(C(F)(F)F)c2)CCN(CCCC(c2ccc(F)cc2)c2ccc(F)cc2)CC1,-100% (active)
3,COc1ccc(-c2nc(N/N=C/c3ccco3)nc(N3CCOCC3)c2C#N)cc1,89.8% (inactive)
4,O=CNc1cc(Cl)cc(Cl)c1,103% (inactive)
5,Cc1ccc(C2CC(c3cccc(Nc4ccncc4)c3)=NN2c2cc(Cl)cc(Cl)c2)cc1 (stereo not given),-58% (active)
6,CC(O)(CO)c1ccccc1 (stereo not given),103% (inactive)
7,CC(C)(O)C1CCCN1C(=O)c1ccccc1I (stereo not given),95.4% (inactive)
8,CCCCCCOc1ccc(/C=N/Nc2cc(C)nc3ccc(Br)cc23)cc1,-72.5% (active)
9,CC(=O)Nc1ccc(C(=O)Nc2cc(-c3ccccc3)ccc2N)cc1,59.3% (inactive)
10,CN1CCN(c2cnc(C(=O)Nc3cc(F)cc4cccnc34)cn2)CC1,39.6% (inactive)
11,O=C1CCCCCCCCC(O)C(O)CCCC(c2cccs2)O1 (stereo not given),103% (inactive)
12,c1ccc(CCSc2ncnc3nc[nH]c23)cc1,94.1% (inactive)
13,COc1ccc(OC)c(/C=C/[C@H]2O[C@@H](C)[C@H](O)[C@@H]2O)c1,113% (inactive)
14,Clc1nc(Cl)c2ncn(CCOCCn3cnc4c(Cl)nc(Cl)nc43)c2n1,-86.9% (active)
15,C=C1C(=O)O[C@H]2[C@H]1CC/C(COC(=O)NCCc1c[nH]c3ccc(Cl)cc13)=C\CC[C@@]1(C)O[C@@H]21,-87.4% (active)
16,CCNC(=S)NNC(=O)c1cc2ccc1CCc1ccc(cc1)CC2,101% (inactive)
17,COc1cc(CCNc2nc3cc(N)cc(N)c3nc2-c2ccccc2)cc(OC)c1,-56.7% (active)
18,COc1ccc(-c2nc(N/N=C/c3cccc(Br)c3)nc(N3CCOCC3)c2C#N)cc1,14% (inactive)
19,COc1ccccc1Nc1cc(O)c2c(=O)cc(-c3ccccc3)oc2c1,20.8% (inactive)
20,O=C1NC(=O)C(=Cc2cn(Cc3ccccn3)c3ccccc23)C(=O)N1,105% (inactive)
